These results are taken from PubChem BioAssay AID651784 (National Center for Advancing Translational Sciences (NCATS), 2012).

Records with an inconclusive call do not appear. Calls of active or inactive are those of the source. Calls follow the shape of the dose curve; as a rule, active = well fitted inhibition curve with a large enough effect; inconclusive = small, poorly fitted or top-dose-only effect; inactive = no such curve, though single readings can be large or run the other way.
Potency is read from the fitted curve at half-maximal effect.

This experiment in a line: Acumen qHTS Assay for Inhibitors of the mTORC1 Signaling Pathway in MEF (Tsc2-/-, p53-/-) Cells: Hit Validation.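 Also: phospho-rpS6 Ser235/236 immunofluorescence normalized to propidium iodide cell count; nearly all actives have a fitted effect of over 65% in size.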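 As to activity change, negative = inhibition: cells exposed to compound for 24 hours; plate controls were DMSO for no effect and 7.5 nM rapamycin control for full effect.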 As to conditions: Acumen imaging; activity change, negative = inhibition: at 37.3 µM (top of the series).
As for `COc1ccc(CCCc2nnc(SCC(=O)Nc3ccc(OC)cc3)o2)cc1`, the activity change, negative = inhibition came to 14%.
As for `Cn1ccc2c(OCC(=O)Nc3ccc(OC(F)(F)F)cc3)cccc2c1=O`, the Potency is 16.5 µM (active).
Turning to `CCCN(c1ccccc1CC)S(=O)(=O)c1ccc2c(c1)CC(C)N2C(=O)C1CC1` (stereo not given), the Potency was 0.521 µM (active).
Consider `COc1cc2ncnc(Nc3ccc(F)c(Cl)c3)c2cc1OCCCN1CCOCC1`, for which the activity change, negative = inhibition was -7.44%.
On to `CCOC(=O)Cc1ccc(NC(=O)n2ncc3cc(Cl)ccc32)cc1`, for which the Potency was 8.26 µM (active).
For the molecule `CCOc1ccccc1NC(=O)Cn1c(=O)n(CCC(=O)NCc2ccc3c(c2)OCO3)c(=O)c2ccccc21`, the activity change, negative = inhibition is -23.6%.
Regarding `CCCCOc1cccc(C(=O)N(Cc2cccs2)c2ccc(OC)cc2)c1`, the Potency was 16.5 µM (active).
Regarding `Cc1ccc(C)c(N2CCN(CCCNC(=O)c3nnc(Cc4ccc(F)cc4Cl)o3)CC2)c1`, the Potency is 10.4 µM (active).
On to `CS(=O)(=O)c1ncc(Cl)c(C(=O)N(Cc2ccc(Cl)cc2)Cc2ccco2)n1`, for which the activity change, negative = inhibition is -102%.
Regarding `CCOc1ccc(NC(=O)CSc2oc(-c3ccc(F)cc3)nc2S(=O)(=O)c2ccc(C)cc2)cc1`, the Potency was 4.65 µM (active).
With `CCS(=O)(=O)c1ncc(Cl)c(C(=O)N2CCN(c3cccc(Cl)c3)CC2)n1`, the Potency was 1.31 µM (active).
Consider `CCc1ccccc1NC(=O)CSCc1cnn(-c2ccccc2)c1-n1cccc1`, for which the activity change, negative = inhibition came to 14.7%.
Take `CCCS(=O)(=O)c1c(S(=O)(=O)CCC)c2cc(C(C)(C)C)ccn2c1C(=O)c1ccc(OC)c(OC)c1`: the activity change, negative = inhibition was -5.67%.
Still for that read-out and setting: under `CCOc1ccc(-c2nc(SCC(=O)c3ccccc3)n[nH]2)cc1` stands -131%; under `CCC(C)Sc1oc(-c2ccco2)nc1S(=O)(=O)c1ccc(C)cc1` (stereo not given), 3.02%.
